Results filed as inconclusive are left out. Calls of active or inactive are those of the source. Unless noted, calls come from the whole dose curve; as a rule, active = well fitted curve in the direction sought with a large enough effect in the repeat runs; inconclusive = weak or mixed curves; inactive = no such curve, though single readings can be large; an effect the other way counts as inactive or inconclusive.
Tests used:
[1] = qHTS assay to test for compound auto fluorescence at 535 nm (green) in HEK293 cells (AID 720680)
[2] = qHTS assay to test for compound auto fluorescence at 460 nm (blue) in HEK293 cell free culture (AID 720681)
Procedure, shortened: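 Blue fluorescence (Ex 405/Em 460 nm, triamterene-equivalent) was read immediately after pin transfer of compound or DMSO into medium (DMEM, 10% FBS) without cells.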

[3] = qHTS assay to test for compound auto fluorescence at 535 nm (green) in HEK293 cell free culture (AID 720682)
Procedure, shortened: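 Cell-free medium (DMEM, 10% FBS) receives compound or DMSO by pintool. Plate read directly at Ex 485/Em 535 nm. Signal converted to fluorescein equivalency.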

[4] = qHTS assay to test for compound auto fluorescence at 590 nm (red) in HEK293 cell free culture (AID 720683)
Procedure, shortened: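 Red-channel autofluorescence of compounds in culture medium (DMEM, 10% FBS), no cells, measured at 540/590 nm. Rose Bengal sodium is the reference fluorophore for equivalence.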

[5] = qHTS assay to test for compound auto fluorescence at 590 nm (red) in HepG2 cell free culture (AID 720684)
Procedure, shortened: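 No cells present: MEM + 10% FBS only. Compound pinned in, red label read (540/590 nm). Activity = fluorescence equivalent to Rose Bengal sodium.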

[6] = qHTS assay to test for compound auto fluorescence at 460 nm (blue) in HepG2 cell free culture (AID 720685)
Procedure, shortened: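 Cell-free plates of MEM plus 10% FBS received 23 nL compound or DMSO vehicle; blue-channel (405/460 nm) intensity scored against triamterene as reference fluorophore.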

[7] = qHTS assay to test for compound auto fluorescence at 535 nm (green) in HepG2 cell free culture (AID 720686)
[8] = qHTS assay to test for compound auto fluorescence at 460 nm (blue) in HepG2 cells (AID 720687)
Procedure, shortened: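 Blue-channel autofluorescence (Ex/Em 405/460 nm, triamterene-equivalent) was measured after 1 hr compound exposure at 37 C, 5% CO2. Cells were HepG2, plated overnight at 37 C in MEM plus 10% FBS.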

[9] = target: Glucocorticoid receptor (Homo sapiens) (UniProt P04150); assay: qHTS assay to identify small molecule agonists of the glucocorticoid receptor (GR) signaling pathway (AID 720691; active = well fitted activation curve with a large enough effect in the signal ratio in the repeat runs, not every such curve was filed as active; the % refers to the signal ratio)
Procedure, shortened: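 Compounds in DMSO, alongside positive controls, were added to GR-bla HeLa reporter cells and incubated 18 h at 37 C; GRE-driven beta-lactamase was detected by fluorescence after 2 h with FRET substrate at room temperature.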

[10] = target: Glucocorticoid receptor (Homo sapiens) (UniProt P04150); assay: qHTS assay to identify small molecule antagonists of the glucocorticoid receptor (GR) signaling pathway (AID 720692; active = well fitted inhibition curve with a large enough effect in the signal ratio in the repeat runs, not every such curve was filed as active; the % refers to the signal ratio)
Procedure, shortened: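 In a 1536-well cell format, compounds were added 4 h after seeding GR-bla HeLa cells, together with dexamethasone at 5 nM final; reporter activity was measured by FRET-substrate fluorescence following 18 h at 37 C.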

[11] = qHTS assay to identify small molecule antagonists of the glucocorticoid receptor (GR) signaling pathway - cell viability counter screen (AID 720693); note: nearly all actives have a fitted effect of over 55% in size
[12] = qHTS assay for identifying genotoxic compounds that show differential cytotoxicity against isogenic chicken DT40 cell lines with known DNA damage response pathways - wild type cell line (AID 743012); note: nearly all actives have a fitted effect of over 60% in size
Procedure, shortened: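 Viability of DNA repair-proficient chicken DT40 cells was assessed by CellTiter-Glo luminescence following 40 h compound exposure at 37 C/5% CO2.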

[13] = qHTS assay to identify small molecule antagonists of the androgen receptor (AR) signaling pathway using the MDA cell line - cell viability counter screen (AID 743041; note: nearly all actives have a fitted effect of over 45% in size)
Procedure, shortened: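 Using the breast carcinoma line MDA-kb2 AR-luc, test chemicals were co-incubated with R1881 for 16 h; CellTiter-Fluor reagent, added at 15.5 h, provided a fluorescence measure of live cells.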

[14] = qHTS assay for identifying genotoxic compounds that show differential cytotoxicity against isogenic chicken DT40 cell lines with known DNA damage response pathways - Rad54/Ku70 mutant cell line (AID 743015); note: nearly all actives have a fitted effect of over 60% in size
[15] = qHTS assay to identify small molecule antagonists of the androgen receptor (AR) signaling pathway - cell viability counter screen (AID 743033; note: nearly all actives have a fitted effect of over 45% in size)
[16] = qHTS assay for identifying genotoxic compounds that show differential cytotoxicity against isogenic chicken DT40 cell lines with known DNA damage response pathways - Rev3 mutant cell line (AID 743014); note: nearly all actives have a fitted effect of over 55% in size
[17] = target: Androgen receptor (Homo sapiens) (UniProt P10275); assay: qHTS assay to identify small molecule antagonists of the androgen receptor (AR) signaling pathway (AID 743035; active = well fitted inhibition curve with a large enough effect in the signal ratio in the repeat runs, not every such curve was filed as active; the % refers to the signal ratio)
Procedure, shortened: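 Reporter HEK293 cells were exposed to compounds and R1881 overnight (16 h, 37C); beta-lactamase activity was then quantified by FRET fluorescence.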

[18] = target: Androgen receptor (Homo sapiens) (UniProt P10275); assay: qHTS assay to identify small molecule agonists of the androgen receptor (AR) signaling pathway (AID 743036; active = well fitted activation curve with a large enough effect in the signal ratio in the repeat runs, with a control signal flat, not every such curve was filed as active; the % refers to the signal ratio)
Procedure, shortened: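 AR-bla HEK293 cells, 2,000/well; 4 h preincubation 37C/5% CO2; compound (DMSO) 16 h at 37C; LiveBLAzer B/G FRET substrate 2 h RT; fluorescence intensity read-out.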

[19] = target: Androgen receptor (Homo sapiens) (UniProt P10275); assay: qHTS assay to identify small molecule agonists of the androgen receptor (AR) signaling pathway using the MDA cell line (AID 743040; note: nearly all actives have a fitted effect of over 20% in size)
Procedure, shortened: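 Stable MMTV-luciferase reporter in MDA-kb2 cells; note the promoter carries GR as well as AR response elements. 16 h compound treatment, 37C, 0% CO2; ONE-Glo luminescence endpoint.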

[20] = target: Androgen receptor (Homo sapiens) (UniProt P10275); assay: qHTS assay to identify small molecule antagonists of the androgen receptor (AR) signaling pathway using the MDA cell line (AID 743042; note: nearly all actives have a fitted effect of over 55% in size)
Procedure, shortened: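 Antagonist mode: compounds plus R1881 agonist added to MDA-kb2 AR-luc cells, incubated 16 h at 37C. Luciferase reporter luminescence quantified, with multiplexed CellTiter-Fluor readout for cell viability.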
% is set by controls: 0 for no effect and ±100 for the full control effect.

Chain of Glucocorticoid receptor (Homo sapiens) (P04150 whole entry, looked up): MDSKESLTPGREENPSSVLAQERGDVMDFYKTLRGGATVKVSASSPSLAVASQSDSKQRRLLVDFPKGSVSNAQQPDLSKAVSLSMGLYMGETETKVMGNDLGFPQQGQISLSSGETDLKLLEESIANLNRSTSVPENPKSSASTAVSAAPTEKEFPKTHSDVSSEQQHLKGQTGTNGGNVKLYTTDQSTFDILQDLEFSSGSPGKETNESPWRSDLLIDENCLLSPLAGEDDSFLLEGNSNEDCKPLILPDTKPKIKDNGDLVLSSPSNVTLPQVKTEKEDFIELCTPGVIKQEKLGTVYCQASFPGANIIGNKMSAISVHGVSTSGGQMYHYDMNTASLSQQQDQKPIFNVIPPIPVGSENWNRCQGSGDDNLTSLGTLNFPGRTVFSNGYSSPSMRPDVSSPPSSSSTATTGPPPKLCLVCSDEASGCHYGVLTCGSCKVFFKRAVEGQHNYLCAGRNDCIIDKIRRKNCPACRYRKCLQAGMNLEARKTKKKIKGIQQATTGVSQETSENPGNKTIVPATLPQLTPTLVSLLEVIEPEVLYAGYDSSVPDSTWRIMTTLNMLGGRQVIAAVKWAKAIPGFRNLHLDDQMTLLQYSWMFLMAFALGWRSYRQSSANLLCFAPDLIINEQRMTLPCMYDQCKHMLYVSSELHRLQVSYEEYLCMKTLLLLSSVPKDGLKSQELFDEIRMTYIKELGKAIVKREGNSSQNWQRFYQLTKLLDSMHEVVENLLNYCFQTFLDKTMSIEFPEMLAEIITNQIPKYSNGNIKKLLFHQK
Chain of Androgen receptor (Homo sapiens) (P10275 whole entry, looked up): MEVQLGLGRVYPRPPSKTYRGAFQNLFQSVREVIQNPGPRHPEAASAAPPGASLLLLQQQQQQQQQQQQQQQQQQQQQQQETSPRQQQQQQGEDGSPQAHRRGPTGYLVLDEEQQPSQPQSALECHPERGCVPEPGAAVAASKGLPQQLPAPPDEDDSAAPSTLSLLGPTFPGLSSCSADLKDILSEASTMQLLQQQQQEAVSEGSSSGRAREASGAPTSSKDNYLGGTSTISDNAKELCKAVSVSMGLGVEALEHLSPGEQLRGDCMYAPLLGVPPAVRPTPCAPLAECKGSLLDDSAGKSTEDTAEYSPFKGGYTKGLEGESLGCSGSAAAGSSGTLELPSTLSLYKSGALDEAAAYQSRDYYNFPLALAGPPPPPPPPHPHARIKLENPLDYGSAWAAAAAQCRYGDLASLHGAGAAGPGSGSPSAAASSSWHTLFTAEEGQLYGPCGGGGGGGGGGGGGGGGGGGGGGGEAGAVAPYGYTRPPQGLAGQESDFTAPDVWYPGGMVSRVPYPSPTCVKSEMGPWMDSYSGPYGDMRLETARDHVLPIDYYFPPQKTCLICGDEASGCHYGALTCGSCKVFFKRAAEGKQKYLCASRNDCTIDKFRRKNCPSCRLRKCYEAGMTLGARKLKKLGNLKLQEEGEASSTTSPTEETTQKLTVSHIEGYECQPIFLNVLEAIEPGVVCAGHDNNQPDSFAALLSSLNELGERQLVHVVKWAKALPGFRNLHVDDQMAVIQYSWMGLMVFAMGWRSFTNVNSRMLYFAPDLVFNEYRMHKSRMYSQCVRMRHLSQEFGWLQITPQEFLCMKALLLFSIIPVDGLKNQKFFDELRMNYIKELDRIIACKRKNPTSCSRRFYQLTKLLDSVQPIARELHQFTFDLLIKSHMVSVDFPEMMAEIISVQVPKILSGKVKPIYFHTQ

CC[C@H](C)C(=O)O[C@H]1C[C@H](O)C=C2C=C[C@H](C)[C@H](CC[C@@H](O)C[C@@H](O)CC(=O)O)[C@H]21
inactive: outcome [1] | outcome [2] | outcome [3] | outcome [4] | outcome [5] | outcome [6] | outcome [7] | outcome [8] | Potency [9] | outcome [10] | outcome [11] | Potency [12] | Potency [13]

CNS(=O)(=O)CCc1ccc2[nH]cc(C3CCN(C)CC3)c2c1
inactive: outcome [1] | outcome [2] | outcome [3] | outcome [4] | outcome [5] | outcome [6] | outcome [7] | outcome [8] | Potency [9] | outcome [10] | outcome [11] | Potency [12] | Potency [14] | Potency [15] | Potency [13]

COc1cc(C(=S)N2CCOCC2)cc(OC)c1OC
inactive: outcome [1] | outcome [2] | outcome [3] | outcome [4] | outcome [5] | outcome [6] | outcome [7] | outcome [8] | Potency [9] | outcome [10] | outcome [11] | Potency [12] | Potency [14] | Potency [15] | Potency [13]

COC(=O)CCc1ccc(OCC(O)CNC(C)C)cc1 (stereo not given)
inactive: outcome [1] | outcome [2] | outcome [3] | outcome [4] | outcome [5] | outcome [6] | outcome [7] | outcome [8] | Potency [9] | outcome [10] | outcome [11] | Potency [15] | Potency [13]

CCCCCCCC/C=C\CCCCCCCC(=O)OCCCC
inactive: fluorescence, % of fluorescein [1] 0.0126% [at 18.6 µM] | fluorescence, % of fluorescent control [2] -0.0858% [at 18.6 µM] | activity change [3] -0.0648% [at 18.6 µM] | fluorescence, % of fluorescent control [4] 0.213% [at 18.6 µM] | fluorescence, % of Rose Bengal [5] 0.134% [at 18.6 µM] | fluorescence, % of fluorescent control [6] -0.0292% [at 18.6 µM] | fluorescence, % of fluorescein control [7] -0.0278% [at 18.6 µM] | fluorescence, % of fluorescent control [8] -0.0041% [at 18.6 µM] | Potency [9] | outcome [10] | Potency [12] | Potency [16] | Potency [14] | Potency [13]

N[C@@H](CCC(=O)Nc1ccc([N+](=O)[O-])cc1)C(=O)O
inactive: outcome [1] | outcome [2] | outcome [3] | outcome [4] | outcome [5] | outcome [6] | outcome [7] | outcome [8] | Potency [9] | outcome [10] | outcome [11] | Potency [16] | Potency [14] | Potency [15] | Potency [17] | outcome [18] | outcome [19] | Potency [20]

NC(CO)C(=O)NNCc1ccc(O)c(O)c1O (stereo not given)
inactive: outcome [1] | outcome [2] | outcome [3] | outcome [4] | outcome [5] | outcome [6] | outcome [7] | outcome [8] | outcome [11] | Potency [14] | Potency [17] | outcome [18] | outcome [19] | Potency [13] | Potency [20]

Cc1cccc(C)c1OCC(C)N (stereo not given)
inactive: outcome [1] | outcome [2] | outcome [3] | outcome [4] | outcome [5] | outcome [6] | outcome [7] | outcome [8] | outcome [11] | Potency [13]

O=C1CCCC(=O)O1
inactive: outcome [1] | outcome [2] | outcome [3] | outcome [4] | outcome [5] | outcome [6] | outcome [7] | outcome [8] | outcome [11] | Potency [12] | Potency [16] | Potency [14] | Potency [15] | Potency [13]

CC(=O)c1ccc2c(c1)Cc1ccccc1-2
inactive: outcome [1] | outcome [2] | outcome [3] | outcome [4] | outcome [5] | outcome [6] | outcome [7] | outcome [8] | outcome [11] | Potency [16] | Potency [14] | Potency [15] | Potency [13]

CC(C)=O
inactive: outcome [1] | outcome [2] | outcome [3] | outcome [4] | outcome [5] | outcome [6] | outcome [7] | outcome [8] | outcome [11] | Potency [12] | Potency [16] | Potency [14] | Potency [17] | outcome [18] | outcome [19] | Potency [13] | Potency [20]

C=CC(OCC)OCC
inactive: outcome [1] | outcome [2] | outcome [3] | outcome [4] | outcome [5] | outcome [6] | outcome [7] | outcome [8] | Potency [12] | Potency [16] | Potency [14] | Potency [15] | Potency [13]

CC(S)C(=O)NCC(=O)O (stereo not given)
inactive: outcome [1] | outcome [2] | outcome [3] | outcome [4] | outcome [5] | outcome [6] | outcome [7] | outcome [8] | outcome [11] | Potency [12] | Potency [16] | Potency [14] | Potency [17] | outcome [18] | outcome [19] | Potency [13] | Potency [20]

CCC(C)(CCC(C)C)C(=O)O (stereo not given)
inactive: outcome [1] | outcome [2] | outcome [3] | outcome [4] | outcome [5] | outcome [6] | outcome [7] | outcome [8] | outcome [11] | Potency [12] | Potency [14] | Potency [15] | Potency [13]

Source: PubChem BioAssay (Tox21)
